Source: the supplement of paper PMC10849652
Targets with a hit are over-represented here; the source holds about 7,900 in all. About 0.6% of all pairs of compound and target were hits.

Legend:
Test in all cases: log2 fold change, soluble protein after heating vs DMSO (PISA); higher = thermal stabilisation; K562 cells, 10 uM, 30 min; active = over 0.2 and 3.5 SD of the protein, either way, in both replicates (recomputed)
[1] = compound: NC(=O)Nc1cc(-c2cccc(F)c2)sc1C(=O)N[C@H]1CCCNC1
In short: (§1)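 Values are thermal stability changes relative to control samples and are taken from duplicates. They are stated as log2 fold changes. Before quantification by TMTpro 16plex LC-MS/MS with equalised channel sums, K562 cells at 2×10^6 cells/mL were treated with 10 μM compound for 30 min, heated in aliquots for 3 min across 48°C-58°C, pooled, extracted in PBS with 0.5% NP-40 at 4°C, and centrifuged at 21,000xg for 90 min to give the soluble supernatant.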

[2] = compound: NC(=O)c1cnc(N[C@@H]2CCCC[C@@H]2N)nc1Nc1cccc(-n2nccn2)c1
In short: as §1

[3] = compound: NCC(=O)Nc1ccc(-n2nc(C(F)(F)F)cc2-c2ccc3c(ccc4ccccc43)c2)cc1
In short: as §1

entinostat = compound: Nc1ccccc1NC(=O)c1ccc(CNC(=O)OCc2cccnc2)cc1 [entinostat]
In short: as §1

vorinostat = compound: O=C(CCCCCCC(=O)Nc1ccccc1)NO [vorinostat]
In short: as §1

citarinostat = compound: O=C(CCCCCCNC(=O)c1cnc(N(c2ccccc2)c2ccccc2Cl)nc1)NO [citarinostat]
In short: as §1

[4] = compound: O=C1NC(=O)C(c2cnc3ccccn23)=C1c1cn2c3c(cc(F)cc13)CN(C(=O)N1CCCCC1)CC2
In short: as §1

[5] = compound: c1cc(OCCN2CCCCC2)cc(-c2n[nH]c3ccc(-c4nnc[nH]4)cc23)c1
In short: as §1

[6] = compound: NC1(c2ccc(-c3nc4ccn5c(=O)[nH]nc5c4cc3-c3ccccc3)cc2)CCC1
In short: as §1

silmitasertib = compound: O=C(O)c1ccc2c(c1)nc(Nc1cccc(Cl)c1)c1ccncc12 [silmitasertib]
In short: as §1

Measured: log2 fold change

ELAC1 (UniProt Q9H777)
UniProt Q9H777, sequence (Q9H777 whole entry, looked up): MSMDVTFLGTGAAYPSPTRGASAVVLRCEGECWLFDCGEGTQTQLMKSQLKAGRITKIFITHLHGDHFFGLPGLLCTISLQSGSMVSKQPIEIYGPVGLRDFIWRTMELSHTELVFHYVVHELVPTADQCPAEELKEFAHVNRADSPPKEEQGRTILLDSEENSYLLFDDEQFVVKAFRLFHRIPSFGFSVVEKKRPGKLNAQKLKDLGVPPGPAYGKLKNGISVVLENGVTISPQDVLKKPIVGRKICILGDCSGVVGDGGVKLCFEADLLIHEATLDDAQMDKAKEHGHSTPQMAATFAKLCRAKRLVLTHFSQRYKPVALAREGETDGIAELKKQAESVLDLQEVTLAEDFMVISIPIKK
inactive: [1] 0.014 | [2] 0.053 | [3] -0.082 | entinostat -0.202 | vorinostat 0.285 | citarinostat 0.05 | [4] 0.075 | [5] -0.05

DSN1 (UniProt Q9H410)
UniProt Q9H410, sequence (Q9H410 whole entry, looked up): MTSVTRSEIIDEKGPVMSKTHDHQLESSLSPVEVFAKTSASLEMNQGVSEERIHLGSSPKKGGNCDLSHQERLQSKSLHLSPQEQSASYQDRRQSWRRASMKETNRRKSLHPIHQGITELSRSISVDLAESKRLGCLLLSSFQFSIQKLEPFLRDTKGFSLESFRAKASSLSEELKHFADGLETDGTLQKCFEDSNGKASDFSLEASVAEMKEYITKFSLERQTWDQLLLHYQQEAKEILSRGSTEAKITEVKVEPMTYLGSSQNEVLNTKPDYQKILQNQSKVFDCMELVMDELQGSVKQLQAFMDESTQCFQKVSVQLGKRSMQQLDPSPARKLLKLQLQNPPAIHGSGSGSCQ
inactive: [1] -0.026 | [2] -0.057 | [6] -0.166 | [3] -0.037 | entinostat 0.076 | citarinostat 0.021 | silmitasertib 0.025 | [4] -0.032 | [5] -0.081

DCTPP1 (UniProt Q9H773)
UniProt Q9H773, sequence (Q9H773 whole entry, looked up): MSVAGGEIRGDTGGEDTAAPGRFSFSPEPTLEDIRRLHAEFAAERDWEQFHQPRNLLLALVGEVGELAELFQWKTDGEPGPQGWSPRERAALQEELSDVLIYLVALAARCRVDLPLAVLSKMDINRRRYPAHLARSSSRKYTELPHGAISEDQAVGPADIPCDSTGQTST
inactive: [1] -0.051 | [2] 0.117 | [6] -0.014 | [3] 0.028 | entinostat 0.062 | vorinostat -0.093 | citarinostat 0.005 | silmitasertib -0.003 | [4] -0.001 | [5] 0.008

DDX39A (UniProt O00148)
inactive: [1] -0.067 | [2] -0.04 | [6] 0.057 | [3] -0.042 | entinostat -0.003 | vorinostat 0.048 | citarinostat -0.006 | silmitasertib -0.011 | [4] -0.107 | [5] -0.233

DDX11 (UniProt Q96FC9)
inactive: [1] -0.1 | [2] -0.099 | [6] -0.061 | [3] 0.032 | entinostat -0.009 | silmitasertib 0.191 | [4] -0.007

FAF2 (UniProt Q96CS3)
UniProt Q96CS3, sequence (Q96CS3 whole entry, looked up): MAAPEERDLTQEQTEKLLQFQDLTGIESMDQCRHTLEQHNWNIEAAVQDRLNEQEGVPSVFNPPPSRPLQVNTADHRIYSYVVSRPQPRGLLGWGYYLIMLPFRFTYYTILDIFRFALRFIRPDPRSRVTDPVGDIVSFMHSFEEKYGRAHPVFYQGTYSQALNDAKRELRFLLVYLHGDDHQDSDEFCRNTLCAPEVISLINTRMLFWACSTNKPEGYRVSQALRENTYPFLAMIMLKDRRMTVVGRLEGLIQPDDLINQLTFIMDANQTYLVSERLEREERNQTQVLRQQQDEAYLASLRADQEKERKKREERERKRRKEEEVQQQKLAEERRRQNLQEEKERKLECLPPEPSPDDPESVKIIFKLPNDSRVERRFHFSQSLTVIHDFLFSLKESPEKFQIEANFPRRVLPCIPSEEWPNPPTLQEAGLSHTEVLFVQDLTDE
inactive: [1] -0.016 | [2] -0.038 | [6] -0.038 | [3] -0.027 | entinostat 0.021 | vorinostat 0.092 | citarinostat 0.015 | silmitasertib 0.007 | [4] -0.054 | [5] -0.018

DCP2 (UniProt Q8IU60)
inactive: [1] -0.076 | [2] 0.009 | [3] -0.079 | entinostat 0.048 | [4] 0.048

CYB561A3 isoform 2 (UniProt Q8NBI2)
inactive: [1] -0.019 | [2] -0.075 | [6] -0.066 | entinostat -0.004 | vorinostat -0.254 | citarinostat -0.081 | silmitasertib 0.04 | [5] 0.035

FAM241A (UniProt Q8N8J7)
UniProt Q8N8J7, sequence (Q8N8J7 whole entry, looked up): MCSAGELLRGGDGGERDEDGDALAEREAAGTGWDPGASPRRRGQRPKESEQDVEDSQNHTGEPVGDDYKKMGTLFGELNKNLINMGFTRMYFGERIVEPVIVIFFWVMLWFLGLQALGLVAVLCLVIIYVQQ
active: [1] 0.661 | entinostat 0.424
inactive: [2] -0.033 | [6] -0.032 | [3] -0.004 | vorinostat -0.005 | citarinostat -0.09 | silmitasertib 0.045 | [5] -0.058

DAXX (UniProt Q9UER7)
inactive: [1] 0.093 | [2] -0.103 | [3] -0.08 | entinostat -0.099 | vorinostat 0.034 | citarinostat 0.075 | [5] -0.076

ECPAS (UniProt Q5VYK3)
inactive: [1] -0.009 | [2] -0.024 | [6] -0.169 | [3] -0.035 | entinostat 0.073 | vorinostat 0.077 | citarinostat 0.08 | silmitasertib 0.071 | [4] -0.038 | [5] -0.032

FAM193B (UniProt Q96PV7)
UniProt Q96PV7, sequence (Q96PV7 whole entry, looked up): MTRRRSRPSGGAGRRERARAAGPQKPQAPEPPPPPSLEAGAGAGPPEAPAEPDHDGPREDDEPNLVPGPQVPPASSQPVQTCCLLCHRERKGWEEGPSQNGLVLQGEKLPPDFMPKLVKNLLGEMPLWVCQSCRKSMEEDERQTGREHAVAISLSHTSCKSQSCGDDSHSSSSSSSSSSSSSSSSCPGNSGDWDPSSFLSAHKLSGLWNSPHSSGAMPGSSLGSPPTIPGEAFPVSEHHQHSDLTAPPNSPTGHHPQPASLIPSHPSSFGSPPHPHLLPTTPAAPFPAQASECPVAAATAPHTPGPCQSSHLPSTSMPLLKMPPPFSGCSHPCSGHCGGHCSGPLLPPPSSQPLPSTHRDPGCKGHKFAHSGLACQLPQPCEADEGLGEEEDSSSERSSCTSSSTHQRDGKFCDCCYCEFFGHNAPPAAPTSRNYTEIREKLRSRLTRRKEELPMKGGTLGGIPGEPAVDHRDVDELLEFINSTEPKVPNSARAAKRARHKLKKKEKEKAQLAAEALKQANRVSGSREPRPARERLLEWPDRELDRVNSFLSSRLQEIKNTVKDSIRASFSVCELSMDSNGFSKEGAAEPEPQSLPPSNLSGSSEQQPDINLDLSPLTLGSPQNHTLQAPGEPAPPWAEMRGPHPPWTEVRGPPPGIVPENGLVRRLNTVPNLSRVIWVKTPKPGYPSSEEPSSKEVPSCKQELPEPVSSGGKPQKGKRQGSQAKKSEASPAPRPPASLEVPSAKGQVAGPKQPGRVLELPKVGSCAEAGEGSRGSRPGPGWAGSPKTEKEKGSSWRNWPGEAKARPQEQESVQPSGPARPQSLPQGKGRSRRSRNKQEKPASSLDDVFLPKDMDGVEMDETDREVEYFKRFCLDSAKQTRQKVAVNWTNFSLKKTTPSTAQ
inactive: [1] 0.22 | [2] -0.053 | [3] -0.014 | entinostat 0.25 | citarinostat 0.032 | [4] 0.149 | [5] -0.205

DPH5 isoform 5 (UniProt Q9H2P9)
UniProt Q9H2P9, sequence (Q9H2P9 whole entry, looked up): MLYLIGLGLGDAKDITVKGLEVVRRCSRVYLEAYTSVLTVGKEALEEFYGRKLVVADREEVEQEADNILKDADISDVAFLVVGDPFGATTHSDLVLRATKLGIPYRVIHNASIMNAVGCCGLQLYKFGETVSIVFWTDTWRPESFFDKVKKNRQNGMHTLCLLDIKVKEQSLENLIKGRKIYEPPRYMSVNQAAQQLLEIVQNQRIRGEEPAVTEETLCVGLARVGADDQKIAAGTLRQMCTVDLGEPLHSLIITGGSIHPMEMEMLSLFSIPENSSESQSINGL
inactive: [1] -0.036 | [2] -0.005 | [6] 0.209 | [3] -0.003 | entinostat -0.018 | vorinostat -0.009 | citarinostat 0.017 | silmitasertib -0.008 | [4] 0.109 | [5] 0.038

EIF3J isoform 2 (UniProt O75822)
inactive: [1] -0.094 | [2] -0.197 | [6] -0.102 | [3] 0.023 | entinostat -0.041 | silmitasertib -0.11 | [4] 0.002

DHCR24 (UniProt Q15392)
inactive: [1] -0.022 | [2] -0.037 | [6] 0.048 | [3] -0.024 | entinostat -0.082 | vorinostat -0.012 | citarinostat 0 | silmitasertib -0.018 | [4] 0.041
active: [5] 1.08

DLD (UniProt P09622)
inactive: [1] 0.003 | [2] 0.007 | [6] -0.088 | [3] 0.033 | entinostat -0.013 | vorinostat -0.02 | citarinostat 0.011 | silmitasertib -0.042 | [4] -0.004 | [5] -0.093

EIF4E2 (UniProt O60573)
inactive: [1] 0.054 | [2] -0.015 | [6] 0.085 | [3] -0.048 | entinostat 0.075 | citarinostat 0.245 | silmitasertib 0.019 | [4] 0.003 | [5] 0.079

DPYSL2 (UniProt Q16555)
inactive: [1] 0.053 | [2] 0.01 | [6] 0.014 | [3] -0.056 | entinostat -0.037 | vorinostat 0.276 | citarinostat -0.017 | silmitasertib -0.118 | [4] -0.224 | [5] -0.054

EEF1A1 (UniProt P68104)
inactive: [1] -0.046 | [2] 0.084 | [6] 0.091 | [3] 0.191 | entinostat -0.017 | citarinostat -0.04 | silmitasertib -0.11 | [4] 0.023 | [5] 0.07

DDB1 (UniProt Q16531)
inactive: [1] 0.027 | [2] -0.025 | [6] -0.024 | [3] -0.004 | entinostat -0.022 | vorinostat -0.021 | citarinostat 0.02 | silmitasertib -0.002 | [4] -0.018 | [5] -0.03

DHRS13 (UniProt Q6UX07)
inactive: [1] 0.182 | [2] -0.012 | [6] 0.102 | [3] 0.156 | entinostat 0.043 | vorinostat -0.013 | citarinostat 0.1 | silmitasertib 0.087 | [5] -0.06

CUX1 isoform 2 (UniProt Q13948)
UniProt Q13948, sequence (Q13948 whole entry, looked up): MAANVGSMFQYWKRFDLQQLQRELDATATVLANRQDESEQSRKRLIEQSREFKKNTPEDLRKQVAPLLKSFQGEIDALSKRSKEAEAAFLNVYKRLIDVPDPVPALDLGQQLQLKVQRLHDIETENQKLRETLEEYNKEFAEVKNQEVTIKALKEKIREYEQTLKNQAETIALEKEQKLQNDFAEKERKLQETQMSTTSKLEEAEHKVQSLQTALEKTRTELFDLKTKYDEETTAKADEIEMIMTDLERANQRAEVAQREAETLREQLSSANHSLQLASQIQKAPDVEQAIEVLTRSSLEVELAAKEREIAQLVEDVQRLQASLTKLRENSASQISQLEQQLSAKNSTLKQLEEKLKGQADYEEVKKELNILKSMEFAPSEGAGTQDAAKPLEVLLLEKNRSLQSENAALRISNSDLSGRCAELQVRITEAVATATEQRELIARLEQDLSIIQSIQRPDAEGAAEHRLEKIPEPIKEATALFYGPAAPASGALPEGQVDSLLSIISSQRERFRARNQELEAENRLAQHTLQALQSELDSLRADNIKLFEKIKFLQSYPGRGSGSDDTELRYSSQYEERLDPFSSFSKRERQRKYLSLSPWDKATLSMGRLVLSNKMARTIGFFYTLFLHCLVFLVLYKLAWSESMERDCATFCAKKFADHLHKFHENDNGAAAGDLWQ
inactive: [1] -0.027 | [2] -0.031 | [6] -0.033 | [3] -0.026 | vorinostat 0.076 | citarinostat 0.137 | silmitasertib -0.016 | [4] -0.047 | [5] -0.03
active: entinostat 0.343

FAM177A1 isoform 2 (UniProt Q8N128)
UniProt Q8N128, sequence (Q8N128 whole entry, looked up): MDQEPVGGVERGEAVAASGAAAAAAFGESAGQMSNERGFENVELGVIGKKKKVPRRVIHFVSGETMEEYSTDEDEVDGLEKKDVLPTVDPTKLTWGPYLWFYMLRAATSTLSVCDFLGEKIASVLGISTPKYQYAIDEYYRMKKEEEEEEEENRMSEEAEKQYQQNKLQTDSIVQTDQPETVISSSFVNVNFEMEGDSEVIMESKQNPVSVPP
inactive: [1] 0.047 | [2] -0.053 | [6] -0.023 | [3] -0.038 | entinostat 0.007 | vorinostat 0.072 | citarinostat 0.047 | silmitasertib 0.029 | [4] -0.089 | [5] 0.002

ETNK1 (UniProt Q9HBU6)
UniProt Q9HBU6, sequence (Q9HBU6 whole entry, looked up): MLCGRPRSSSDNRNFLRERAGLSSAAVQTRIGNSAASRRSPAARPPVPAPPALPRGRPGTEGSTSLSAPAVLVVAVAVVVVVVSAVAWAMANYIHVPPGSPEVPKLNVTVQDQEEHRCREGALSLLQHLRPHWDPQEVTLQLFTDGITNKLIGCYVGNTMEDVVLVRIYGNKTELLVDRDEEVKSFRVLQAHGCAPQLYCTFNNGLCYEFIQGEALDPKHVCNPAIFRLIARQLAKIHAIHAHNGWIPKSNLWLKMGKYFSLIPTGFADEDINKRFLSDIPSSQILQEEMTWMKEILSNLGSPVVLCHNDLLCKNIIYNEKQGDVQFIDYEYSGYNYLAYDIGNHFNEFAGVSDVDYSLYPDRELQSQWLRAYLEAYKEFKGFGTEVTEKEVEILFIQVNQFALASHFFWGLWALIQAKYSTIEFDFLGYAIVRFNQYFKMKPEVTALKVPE
inactive: [2] 0.011 | [6] -0.144 | [3] -0.057 | entinostat 0.089 | vorinostat -0.01 | citarinostat 0.019 | silmitasertib 0.041 | [4] 0.208 | [5] -0.084
active: [1] 0.25

DENND10 (UniProt Q8TCE6)
UniProt Q8TCE6, sequence (Q8TCE6 whole entry, looked up): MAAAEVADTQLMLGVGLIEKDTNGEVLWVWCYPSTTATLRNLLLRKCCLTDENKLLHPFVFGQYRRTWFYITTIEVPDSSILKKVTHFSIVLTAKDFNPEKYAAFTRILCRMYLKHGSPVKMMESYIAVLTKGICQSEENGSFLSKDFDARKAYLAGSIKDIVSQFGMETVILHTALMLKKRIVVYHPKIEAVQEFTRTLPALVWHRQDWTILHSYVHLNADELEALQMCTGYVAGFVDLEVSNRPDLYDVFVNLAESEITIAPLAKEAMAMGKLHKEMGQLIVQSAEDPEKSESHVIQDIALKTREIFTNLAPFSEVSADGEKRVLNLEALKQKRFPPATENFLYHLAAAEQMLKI
inactive: [1] 0.018 | [2] 0 | [6] -0.089 | [3] -0.069 | entinostat -0.076 | citarinostat 0.07 | silmitasertib 0.037 | [4] 0.073 | [5] 0.054

FAM122A (UniProt Q96E09)
inactive: [1] -0.031 | [2] 0.076 | [6] -0.048 | [3] 0.023 | entinostat 0.143 | vorinostat 0.025 | citarinostat -0.009 | silmitasertib 0.005 | [4] -0.052 | [5] 0.062

DNAJC7 (UniProt Q99615)
UniProt Q99615, sequence (Q99615 whole entry, looked up): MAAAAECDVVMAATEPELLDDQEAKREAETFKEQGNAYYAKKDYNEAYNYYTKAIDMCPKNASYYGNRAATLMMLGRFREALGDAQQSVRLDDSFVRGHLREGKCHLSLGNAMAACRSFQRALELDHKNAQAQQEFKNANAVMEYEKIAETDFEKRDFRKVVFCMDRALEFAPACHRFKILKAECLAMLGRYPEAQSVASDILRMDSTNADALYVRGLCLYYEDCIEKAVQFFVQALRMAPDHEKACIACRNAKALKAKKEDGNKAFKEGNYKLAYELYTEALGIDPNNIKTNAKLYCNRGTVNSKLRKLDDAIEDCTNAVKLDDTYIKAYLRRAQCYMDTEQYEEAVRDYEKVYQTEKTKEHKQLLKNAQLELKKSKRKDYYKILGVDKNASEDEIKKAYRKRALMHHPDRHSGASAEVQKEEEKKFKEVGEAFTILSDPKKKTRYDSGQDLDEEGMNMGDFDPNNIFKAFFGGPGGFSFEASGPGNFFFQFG
inactive: [1] -0.067 | [2] -0.029 | [6] -0.204 | [3] -0.071 | entinostat 0.05 | vorinostat 0.043 | citarinostat 0.071 | silmitasertib 0.001 | [4] -0.03 | [5] -0.001

EGR1 (UniProt P18146)
inactive: [1] -0.029 | [2] -0.346 | [6] 0.345 | [3] 0.066 | entinostat 0.091 | vorinostat -0.033 | silmitasertib 0.085 | [4] -0.109

EZH2 isoform 2 (UniProt Q15910)
inactive: [1] 0.316 | [2] -0.004 | [6] 0.342 | [3] 0.33 | entinostat -0.039 | silmitasertib 0.046 | [4] -0.118

EIF2S3 (UniProt P41091)
inactive: [1] 0.034 | [2] 0.006 | [6] 0.163 | [3] 0.025 | entinostat -0.001 | vorinostat 0 | citarinostat -0.044 | silmitasertib -0.001 | [4] 0.066 | [5] -0.154
